Measured values from the supplement of paper PMC10849652.
About 7,900 targets were measured; listed, in parts, are those with a hit and a random draw of the rest. About 0.6% of all pairs of compound and target were hits. A number with no mark means an inactive call.

Experiments:
Assay in all cases: log2 fold change, soluble protein after heating vs DMSO (PISA); higher = thermal stabilisation; K562 cells, 10 uM, 30 min; active = over 0.2 and 3.5 SD of the protein, either way, in both replicates (recomputed)
IRAK-1-4 Inhibitor I = compound: C1COCCN1CCN2C3=CC=CC=C3N=C2NC(=O)C4=CC(=CC=C4)[N+](=O)[O-] [IRAK-1-4 Inhibitor I]
Outline: (§1)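 K562 cells (2×10^6 cells/mL) were treated with 10 μM compound for 30 min, and aliquots were heated for 3 min over 48°C-58°C. Pooled aliquots were extracted in PBS with 0.5% NP-40 at 4°C, and the supernatant after 21,000xg for 90 min was measured by TMTpro 16plex LC-MS/MS with channel sums equalised. Reported thermal stability, relative to control samples and from duplicates, is a log2 fold change.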

ibrutinib = compound: C=CC(=O)N1CCC[C@@H](n2nc(-c3ccc(Oc4ccccc4)cc3)c3c(N)ncnc32)C1 [ibrutinib]
Outline: as §1

[1] = compound: CC(=O)c1cnc2ccc(-c3cc(Cl)c(O)c(Cl)c3)nc2c1N[C@H]1CC[C@H](CN(C)C)CC1
Outline: as §1

ralimetinib = compound: CC(C)(C)Cn1c(N)nc2ccc(-c3[nH]c(C(C)(C)C)nc3-c3ccc(F)cc3)nc21 [ralimetinib]
Outline: as §1

[2] = compound: CC(C)(O)CC(=O)NCCn1ccc2ncnc(Nc3ccc(Oc4cccc(C(F)(F)F)c4)c(Cl)c3)c21
Outline: as §1

[3] = compound: CC(C)C1=C2N=C(C=C(N2N=C1)NCC3=CC=CC=C3)NCCCCCCN
Outline: as §1

[4] = compound: CC(C)C[C@@H](C=O)NC(=O)[C@H](CC(C)C)NC(=O)[C@H](CC(C)C)NC(=O)OCc1ccccc1
Outline: as §1

pinometostat = compound: CC(C)N(C[C@H]1O[C@@H](n2cnc3c(N)ncnc32)[C@H](O)[C@@H]1O)[C@H]1C[C@@H](CCc2nc3cc(C(C)(C)C)ccc3[nH]2)C1 [pinometostat]
Outline: as §1

[5] = compound: CC1=C(C(CC(=O)N1)C2=CC=C(C=C2)C(F)(F)F)C(=O)NC3=C(C=C4C(=C3)C=NN4)F
Outline: as §1

[6] = compound: CC1=C(C2=C(C=C1)C(=O)C3=CC=CC=C3N2CCCN)C
Outline: as §1

[7] = compound: CC1=C(C=C(C=C1)NC(=O)C2=CC(=CC=C2)C(C)(C)C#N)NC3=CC4=C(C=C3)N=CN(C4=O)C
Outline: as §1

[8] = compound: CC1=C(C=C(C=C1)NC(=O)C2=CC(=CC=C2)N(C)C)NC(=O)C3=CC=C(C=C3)O
Outline: as §1

[9] = compound: CC1=CC=C(C=C1)SC2=C3C=C(SC3=CN=C2)C(=O)N
Outline: as §1

[10] = compound: CC1=NC(=CC=C1)C2=C(N=C(N2)C(C)(C)C)C3=CC4=NC=CN=C4C=C3
Outline: as §1

Nexturastat A = compound: CCCCN(Cc1ccc(C(=O)NO)cc1)C(=O)Nc1ccccc1 [Nexturastat A]
Outline: as §1

vemurafenib = compound: CCCS(=O)(=O)Nc1ccc(F)c(C(=O)c2c[nH]c3ncc(-c4ccc(Cl)cc4)cc23)c1F [vemurafenib]
Outline: as §1

[11] = compound: CCCS(=O)(=O)Nc1ccc(F)c(C(=O)c2c[nH]c3ncc(Cl)cc23)c1F
Outline: as §1

[12] = compound: CCCc1cc(C)[nH]c(=O)c1CNC(=O)c1cc(-c2ccnc(N3CCN(C)CC3)c2)cc2c1cnn2C(C)C
Outline: as §1

givinostat = compound: CCN(CC)Cc1ccc2cc(COC(=O)Nc3ccc(C(=O)NO)cc3)ccc2c1 [givinostat]
Outline: as §1

barasertib = compound: CCN(CCCOc1ccc2c(Nc3cc(CC(=O)Nc4cccc(F)c4)[nH]n3)ncnc2c1)CCOP(=O)(O)O [barasertib]
Outline: as §1

Chain of UniProt Q8N2F6 (Q8N2F6 whole entry, looked up): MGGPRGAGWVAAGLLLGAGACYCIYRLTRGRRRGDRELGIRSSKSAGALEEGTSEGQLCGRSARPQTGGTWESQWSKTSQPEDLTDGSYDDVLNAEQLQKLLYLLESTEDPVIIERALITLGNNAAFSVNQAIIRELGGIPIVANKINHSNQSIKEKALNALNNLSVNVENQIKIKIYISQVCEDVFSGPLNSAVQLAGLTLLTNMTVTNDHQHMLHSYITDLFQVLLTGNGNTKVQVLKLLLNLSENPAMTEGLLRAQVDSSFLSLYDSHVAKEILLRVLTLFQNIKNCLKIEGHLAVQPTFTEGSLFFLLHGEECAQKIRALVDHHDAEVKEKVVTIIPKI
Chain of UniProt P49748 (P49748 whole entry, looked up): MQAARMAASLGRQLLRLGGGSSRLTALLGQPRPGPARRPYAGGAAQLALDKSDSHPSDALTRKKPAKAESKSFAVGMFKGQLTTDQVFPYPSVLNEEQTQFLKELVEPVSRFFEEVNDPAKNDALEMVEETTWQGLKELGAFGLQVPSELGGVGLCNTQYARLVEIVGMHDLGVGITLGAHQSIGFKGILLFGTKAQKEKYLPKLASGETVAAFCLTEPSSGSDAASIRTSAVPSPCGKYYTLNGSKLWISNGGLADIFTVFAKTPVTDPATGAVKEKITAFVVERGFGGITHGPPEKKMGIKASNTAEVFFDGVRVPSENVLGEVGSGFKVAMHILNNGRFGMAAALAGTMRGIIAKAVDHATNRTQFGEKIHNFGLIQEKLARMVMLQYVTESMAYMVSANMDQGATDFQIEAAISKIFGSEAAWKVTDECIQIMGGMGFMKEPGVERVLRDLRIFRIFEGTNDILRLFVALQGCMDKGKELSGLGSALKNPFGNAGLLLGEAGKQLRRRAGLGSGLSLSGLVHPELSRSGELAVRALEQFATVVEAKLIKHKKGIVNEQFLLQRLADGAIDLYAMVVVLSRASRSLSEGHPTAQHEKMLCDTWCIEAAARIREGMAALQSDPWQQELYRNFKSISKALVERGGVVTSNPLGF
Chain of UniProt Q9NX46 (Q9NX46 whole entry, looked up): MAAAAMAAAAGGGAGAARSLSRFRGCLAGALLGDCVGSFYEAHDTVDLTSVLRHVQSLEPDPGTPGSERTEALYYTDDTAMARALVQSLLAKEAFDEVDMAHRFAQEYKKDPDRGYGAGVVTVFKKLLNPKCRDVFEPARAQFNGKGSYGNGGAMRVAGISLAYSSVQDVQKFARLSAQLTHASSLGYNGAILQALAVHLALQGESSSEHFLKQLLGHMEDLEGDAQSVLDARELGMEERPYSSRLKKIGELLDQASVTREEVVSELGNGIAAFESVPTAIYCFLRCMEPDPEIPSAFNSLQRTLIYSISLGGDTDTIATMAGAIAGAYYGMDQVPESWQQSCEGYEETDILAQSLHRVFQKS
Chain of UniProt Q8WV93 (Q8WV93 whole entry, looked up): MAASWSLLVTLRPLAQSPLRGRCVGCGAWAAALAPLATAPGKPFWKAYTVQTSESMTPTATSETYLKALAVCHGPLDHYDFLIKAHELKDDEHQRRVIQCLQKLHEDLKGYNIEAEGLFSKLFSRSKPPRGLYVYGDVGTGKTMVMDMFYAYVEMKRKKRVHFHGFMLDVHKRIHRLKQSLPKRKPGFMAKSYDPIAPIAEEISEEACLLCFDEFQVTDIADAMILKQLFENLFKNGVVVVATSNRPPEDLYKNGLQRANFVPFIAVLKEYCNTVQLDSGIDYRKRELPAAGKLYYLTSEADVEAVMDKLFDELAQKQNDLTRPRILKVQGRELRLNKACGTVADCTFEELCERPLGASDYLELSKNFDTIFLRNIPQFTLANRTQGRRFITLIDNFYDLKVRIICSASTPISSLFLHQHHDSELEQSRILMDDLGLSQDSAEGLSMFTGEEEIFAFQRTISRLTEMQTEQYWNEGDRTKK
Chain of UniProt Q8NBU5 (Q8NBU5 whole entry, looked up): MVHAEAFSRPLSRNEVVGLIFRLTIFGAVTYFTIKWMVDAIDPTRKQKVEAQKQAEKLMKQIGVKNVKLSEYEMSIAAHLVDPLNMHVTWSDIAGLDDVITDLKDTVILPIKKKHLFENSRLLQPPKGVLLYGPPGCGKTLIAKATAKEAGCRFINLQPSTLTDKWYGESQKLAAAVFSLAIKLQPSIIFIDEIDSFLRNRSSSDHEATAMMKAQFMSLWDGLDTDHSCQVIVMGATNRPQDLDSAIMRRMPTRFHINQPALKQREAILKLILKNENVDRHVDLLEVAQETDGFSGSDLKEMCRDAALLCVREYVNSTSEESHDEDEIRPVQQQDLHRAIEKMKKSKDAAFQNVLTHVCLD
Chain of UniProt Q9P287 (Q9P287 whole entry, looked up): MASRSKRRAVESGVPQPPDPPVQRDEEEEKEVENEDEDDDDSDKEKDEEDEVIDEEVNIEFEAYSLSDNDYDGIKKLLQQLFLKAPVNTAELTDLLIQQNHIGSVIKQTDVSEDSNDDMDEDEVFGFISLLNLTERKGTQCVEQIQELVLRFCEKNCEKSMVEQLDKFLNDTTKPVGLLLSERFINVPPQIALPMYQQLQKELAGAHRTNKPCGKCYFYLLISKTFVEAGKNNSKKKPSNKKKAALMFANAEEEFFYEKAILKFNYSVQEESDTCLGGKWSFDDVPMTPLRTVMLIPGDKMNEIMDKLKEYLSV
Chain of UniProt Q7Z569 (Q7Z569 whole entry, looked up): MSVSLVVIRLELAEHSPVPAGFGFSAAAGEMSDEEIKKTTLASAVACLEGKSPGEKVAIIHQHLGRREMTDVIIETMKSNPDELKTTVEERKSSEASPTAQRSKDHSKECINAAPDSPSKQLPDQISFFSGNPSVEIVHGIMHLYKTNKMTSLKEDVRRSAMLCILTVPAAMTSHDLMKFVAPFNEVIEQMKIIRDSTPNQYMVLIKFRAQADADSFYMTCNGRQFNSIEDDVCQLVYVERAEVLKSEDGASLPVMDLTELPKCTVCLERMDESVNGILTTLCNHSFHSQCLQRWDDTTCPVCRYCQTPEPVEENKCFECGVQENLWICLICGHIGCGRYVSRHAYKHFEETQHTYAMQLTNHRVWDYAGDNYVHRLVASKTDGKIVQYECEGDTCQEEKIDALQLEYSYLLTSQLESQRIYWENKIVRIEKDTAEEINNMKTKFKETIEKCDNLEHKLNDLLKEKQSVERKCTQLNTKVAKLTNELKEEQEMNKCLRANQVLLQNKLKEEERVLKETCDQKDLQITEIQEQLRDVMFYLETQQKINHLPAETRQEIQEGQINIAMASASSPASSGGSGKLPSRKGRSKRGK
Chain of UniProt Q13733 (Q13733 whole entry, looked up): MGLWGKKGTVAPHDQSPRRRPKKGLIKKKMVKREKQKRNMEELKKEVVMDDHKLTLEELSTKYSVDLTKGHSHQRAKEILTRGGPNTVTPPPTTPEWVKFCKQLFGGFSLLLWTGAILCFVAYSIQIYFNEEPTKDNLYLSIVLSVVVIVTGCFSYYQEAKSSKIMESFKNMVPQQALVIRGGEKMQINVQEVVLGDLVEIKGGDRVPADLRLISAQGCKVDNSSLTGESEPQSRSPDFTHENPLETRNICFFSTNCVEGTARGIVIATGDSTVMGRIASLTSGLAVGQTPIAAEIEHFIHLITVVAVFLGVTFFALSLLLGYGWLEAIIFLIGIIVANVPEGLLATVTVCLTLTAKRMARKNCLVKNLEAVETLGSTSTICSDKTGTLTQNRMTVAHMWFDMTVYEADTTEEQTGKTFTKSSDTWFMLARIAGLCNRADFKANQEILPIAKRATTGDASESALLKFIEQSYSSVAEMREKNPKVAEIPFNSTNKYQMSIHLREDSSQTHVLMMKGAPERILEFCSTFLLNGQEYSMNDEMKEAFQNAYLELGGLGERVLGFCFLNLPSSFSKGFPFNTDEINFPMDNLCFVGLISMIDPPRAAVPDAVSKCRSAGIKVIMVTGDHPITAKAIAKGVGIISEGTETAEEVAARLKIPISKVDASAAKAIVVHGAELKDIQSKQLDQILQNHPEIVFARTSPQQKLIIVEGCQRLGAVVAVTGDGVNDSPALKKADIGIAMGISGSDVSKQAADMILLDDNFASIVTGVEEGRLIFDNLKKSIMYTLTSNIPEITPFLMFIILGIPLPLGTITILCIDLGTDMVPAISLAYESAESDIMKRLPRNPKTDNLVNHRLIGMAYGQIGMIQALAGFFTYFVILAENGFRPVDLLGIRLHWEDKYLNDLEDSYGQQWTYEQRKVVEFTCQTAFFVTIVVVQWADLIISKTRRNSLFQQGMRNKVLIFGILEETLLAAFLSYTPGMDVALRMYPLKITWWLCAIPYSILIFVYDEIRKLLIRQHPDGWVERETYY
Chain of UniProt Q9UEY8 (Q9UEY8 whole entry, looked up): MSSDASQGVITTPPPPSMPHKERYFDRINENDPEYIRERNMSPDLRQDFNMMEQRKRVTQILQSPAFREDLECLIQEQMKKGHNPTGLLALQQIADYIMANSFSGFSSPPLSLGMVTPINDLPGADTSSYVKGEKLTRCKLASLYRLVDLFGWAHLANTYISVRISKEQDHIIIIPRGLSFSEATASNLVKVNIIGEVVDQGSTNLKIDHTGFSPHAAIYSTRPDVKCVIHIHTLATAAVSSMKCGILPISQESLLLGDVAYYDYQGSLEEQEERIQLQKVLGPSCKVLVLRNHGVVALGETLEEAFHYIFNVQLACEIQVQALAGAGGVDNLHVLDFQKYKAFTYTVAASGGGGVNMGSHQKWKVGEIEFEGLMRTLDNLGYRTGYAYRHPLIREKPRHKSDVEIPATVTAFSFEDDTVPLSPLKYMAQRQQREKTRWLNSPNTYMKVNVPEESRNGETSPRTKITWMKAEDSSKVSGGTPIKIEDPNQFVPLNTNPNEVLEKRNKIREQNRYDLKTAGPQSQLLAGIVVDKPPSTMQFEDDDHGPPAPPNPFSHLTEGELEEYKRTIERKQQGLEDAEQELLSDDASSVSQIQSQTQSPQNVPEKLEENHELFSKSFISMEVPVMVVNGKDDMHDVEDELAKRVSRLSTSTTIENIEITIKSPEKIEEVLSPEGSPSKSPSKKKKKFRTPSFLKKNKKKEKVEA
Chain of UniProt O00244 (O00244 whole entry, looked up): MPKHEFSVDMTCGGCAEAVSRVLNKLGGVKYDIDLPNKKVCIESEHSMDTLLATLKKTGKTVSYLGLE

Target | log2 fold change (IRAK-1-4 Inhibitor I) | log2 fold change (ibrutinib) | log2 fold change [1] | log2 fold change (ralimetinib) | log2 fold change [2] | log2 fold change [3] | log2 fold change [4] | log2 fold change (pinometostat) | log2 fold change [5] | log2 fold change [6] | log2 fold change [7] | log2 fold change [8] | log2 fold change [9] | log2 fold change [10] | log2 fold change (Nexturastat A) | log2 fold change (vemurafenib) | log2 fold change [11] | log2 fold change [12] | log2 fold change (givinostat) | log2 fold change (barasertib)
AHCYL1 (UniProt O43865) | 0.035 | 0.062 | 0.337 (active) | 0.008 | -0.016 | 0.014 | 0.001 | -0.048 | -0.033 | -0.004 | -0.103 | 0.003 | -0.061 | 0.011 | 0.014 | -0.029 | -0.015 | -0.039 | -0.026 | -0.036
ACADVL isoform 3 (UniProt P49748) | 0.038 | -0.002 | 0.005 | -0.015 | -0.016 | -0.013 | -0.025 | -0.067 | -0.032 | 0.002 | -0.004 | 0.01 | 0.024 | -0.002 | -0.073 | -0.009 | 0.01 | -0.002 | 0.026 | 0.006
ARMC10 (UniProt Q8N2F6) | 0.001 | -0.018 | -0.035 | -0.003 | -0.029 | 0.005 | 0.034 | 0.033 | 0.003 | 0 | 0.03 | -0.087 | -0.019 | -0.046 | 0.056 | 0.12 | 0.074 | 0.072 | 0.063 | 0.019
ARL1 (UniProt P40616) | 0.007 | -0.031 | -0.06 | 0.029 | -0.09 | 0.044 | -0.049 | -0.039 | -0.065 | 0.066 | 0.057 | -0.012 | 0.162 | 0.054 | -0.119 | 0.037 | 0.116 | 0.071 | 0.07 | 0.007
ATAD1 (UniProt Q8NBU5) | -0.007 | 0.011 | -0.081 | 0.238 (active) | -0.083 | -0.077 | 0.038 | 0.041 | -0.083 | 0.054 | 0.019 | -0.034 | 0.012 | -0.012 | -0.305 | 0.076 | 0.022 | 0.045 | 0.046 | 0.055
AP2A1 (UniProt O95782) | -0.054 | 0.01 | -0.14 | 0.052 | 0.027 | 0.023 | -0.06 | 0 | 0.01 | 0.081 | 0.024 | -0.016 | 0.004 | 0.084 | 0.048 | 0.009 | 0.03 | -0.003 | 0.008 | -0.028
ATP9B (UniProt O43861) | 0.061 | -0.068 | -0.034 | -0.077 | -0.054 | -0.071 | -0.024 | -0.064 | -0.004 | 0.003 | -0.185 | -0.007 | -0.054 | 0.061 | 0.013 | -0.05 | 0.01 | -0.03 | 0.085 | 0.013
BCCIP isoform 2 (UniProt Q9P287) | 0.013 | -0.025 | 0.008 | -0.048 | 0.012 | 0.008 | -0.012 | 0.029 | -0.012 | 0.077 | 0.042 | -0.055 | -0.015 | 0.022 | -0.065 | 0.008 | -0.003 | -0.099 | -0.066 | 0.026
ADPRHL2 (UniProt Q9NX46) | 0 | -0.021 | -0.025 | -0.021 | -0.088 | 0.08 | -0.038 | -0.015 | -0.126 | -0.002 | 0.022 | -0.06 | 0.007 | 0.111 | -0.077 | 0.126 | 0.076 | -0.003 | 0.004 | 0.043
ARGLU1 (UniProt Q9NWB6) | -0.289 | -0.019 | -0.633 (active) | -0.029 | 0.15 | 0.023 | -0.001 | 0.127 | -0.019 | 0.134 | 0.046 | 0.055 | -0.136 | -0.044 | 0.147 | 0.061 | -0.045 | -0.009 | 0.001 | -0.075
ATOX1 (UniProt O00244) | 0.018 | 0.01 | 0.154 | 0.23 | -0.005 | 0.109 | -0.198 | -0.153 | -0.004 | 0.099 | 0.056 | -0.065 | 0.275 | 0.239 | -0.037 | 0.054 | 0.372 | 0.28 | -0.072 | -0.025
ATP1A4 (UniProt Q13733) | 0.002 | -0.013 | 0.032 | -0.025 | -0.025 | 0.121 | -0.033 | -0.017 | 0.016 | 0.03 | 0.017 | 0.029 | 0.141 | 0.065 | -0.03 | -0.137 | -0.08 | -0.026 | -0.216 | 0
BRAP (UniProt Q7Z569) | -0.032 | -0.066 | -0.018 | 0.16 | -0.016 | -0.11 | -0.093 | 0.033 | 0.026 | 0.263 (active) | 0.057 | 0.075 | 0.023 | 0.029 | -0.031 | 0.037 | 0.151 | 0.08 | -0.081 | 0.08
ADD3 (UniProt Q9UEY8) | 0.063 | 0.025 | -0.29 (active) | -0.011 | 0.008 | 0.097 | 0.018 | -0.034 | 0.019 | 0.014 | 0.024 | 0.016 | -0.015 | -0.003 | 0.021 | -0.021 | 0.006 | -0.013 | -0.043 | -0.01
APLP2 (UniProt Q06481) | -0.073 | -0.005 | -0.004 | 0.086 | 0.133 | 0.167 | 0.062 | 0 | -0.017 | -0.225 | 0.088 | -0.043 | -0.003 | -0.009 | -0.053 | -0.033 | 0.011 | 0.018 | -0.041 | -0.04
AFG1L (UniProt Q8WV93) | 0.014 | -0.016 | -0.135 | -0.134 | -0.091 | -0.385 (active) | 0.146 | 0.023 | 0.057 | -0.056 | 0.036 | 0.037 | 0.042 | 0.015 | -0.122 | 0.115 | 0.041 | -0.018 | 0.013 | 0.01
